Sampled rows, rich in hits. Any-hit rate of the full collection: about 2.4%.
D2 PAM-1: potentiates the human D2 dopamine receptor allosterically; DiscoveRx D2 beta-arrestin cells, luminescence, 90 min; 100% = 57 uM dopamine signal; potentiation, % (no concentration beside the values); 360,000 compounds, 0.23% hits; AID 624464; in the data active = potentiation above about 50%; inconclusive = mostly about 30% to 49%
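PathHunter beta-arrestin assay in DiscoveRx D2 cells. Compounds were added with an EC20 of dopamine (50 nM final) for 90 min at 37 deg C. Luminescence was read 1 h after detection reagent, with 57 uM dopamine as the EC100 control.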
D2 ag-1: activates the human D2 dopamine receptor | P14416 | activation, % at 2 µM | AID 485358 | HEK293 T-REx D2 cells, calcium flux agonist mode | 340,000 compounds, 0.53% hits;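 active = activation over 3 SD above normal in the single-dose calcium agonist read, cut at about 30% in these data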; also: 0% is about no effect
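In this primary screen, compounds producing a positive calcium signal within 180 s of addition to tetracycline-induced, force-coupled HEK293 Trex D2 cells are flagged; cells are dye-loaded with a no-wash calcium kit beforehand.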
D2 ag-2: agonists of human D2 dopamine receptor (beta-arrestin); P14416; DiscoveRx PathHunter D2 beta-arrestin, luminescence, 90 min; 100% = 57 uM dopamine signal; activation, % (test concentration not listed); 360,000 compounds, 0.084% hits; in the data active = activation above about 40%; inconclusive = between about 15% and that limit
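Agonist mode: compounds alone added to overnight-plated D2 PathHunter cells for 90 min at 37 C, with 57 uM final dopamine (EC100) defining full response. Beta-arrestin recruitment detected by chemiluminescent reagent, read after 1 h at ambient temperature.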
D2 PAM-2: positive allosteric modulators of human D2 dopamine receptor; P14416; AID 485347; 340,000 compounds, 0.34% hits; HEK293 T-REx D2, calcium flux, EC20 dopamine potentiation; potentiation, % at 10 µM;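 active = potentiation over 3 SD above the plate norm, cut at about 30% in these data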; also: 0% is about no effect
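Cells plated with tetracycline inducer and held overnight at 30 C; calcium dye loaded 30–90 min at room temperature; baseline taken, compound added and read 180 s; EC20 dopamine then added and read 180 s.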
D2 antag: antagonists of human D2 dopamine receptor; P14416; HEK293 TREx D2 cells, calcium flux, dopamine EC80; inhibition, % at 10 µM; 340,000 compounds, 2% hits; AID 485344; in the data active = inhibition above about 30%; inactive = below that, where a call was filed; also: 0% is about no effect
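Overnight-induced (tetracycline, 30 C) HEK293 T-REx cells carrying force-coupled D2 receive a no-wash calcium dye, then compound, then EC80 dopamine at 180 s; signals are read kinetically throughout.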
D3 ag: activates human D3 dopamine receptor beta-arrestin recruitment. 2,300 compounds, 4% hits. DiscoveRx D3 beta-arrestin cells, luminescence, 90 min. shares compounds with D2 ag-1. Potency, µM (titrated, usually from 76.9 µM), without a hit: at the highest dose activation, most hits filed as activators;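 also: potency is read from the fitted curve at half-maximal effect; 100% = dopamine control response; nearly all actives have a fitted effect of over 70% in size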
Target sequence (P35462 whole entry, looked up): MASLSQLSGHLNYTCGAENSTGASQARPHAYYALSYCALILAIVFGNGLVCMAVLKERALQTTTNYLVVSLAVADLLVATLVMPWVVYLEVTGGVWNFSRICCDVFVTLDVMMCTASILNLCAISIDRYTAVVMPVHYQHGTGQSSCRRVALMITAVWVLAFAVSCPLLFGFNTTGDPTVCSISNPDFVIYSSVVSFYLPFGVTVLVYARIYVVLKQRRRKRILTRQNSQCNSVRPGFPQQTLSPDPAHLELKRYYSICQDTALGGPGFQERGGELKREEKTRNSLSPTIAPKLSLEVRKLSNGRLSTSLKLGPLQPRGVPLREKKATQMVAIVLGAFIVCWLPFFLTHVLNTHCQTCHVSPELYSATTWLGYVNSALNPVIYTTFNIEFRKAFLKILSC
D2 ag-3: activates human D2 dopamine receptor in D3 counterscreen | shares compounds with D2 ag-1 | DiscoveRx PathHunter D2 beta-arrestin, luminescence, 90 min; response scale: percent relative to full dopamine signal | Potency, µM (highest dose often 76.9 µM), inactives show at the top dose activation, most hits filed as activators | 2,300 compounds, 5.9% hits | AID 720507; also: potency is read from the fitted curve at half-maximal effect; % of control where 0% means no effect; nearly all actives have a fitted effect of over 70% in size
Active calls of the source: *; u = inconclusive; x = not tested or not shown. Unless noted, calls follow the shape of the dose curve; as a rule, active = well fitted activation curve with a large enough effect; inconclusive = small, poorly fitted or top-dose-only effect; inactive = flat fitted curve, though single readings scatter.

SMILES | D2 PAM-1 | D2 ag-1 | D2 ag-2 | D2 PAM-2 | D2 antag | D3 ag | D2 ag-3
O=C(CCc1nnc2n(Cc3ccc(F)cc3)c(=O)c3ccccc3n12)N1CCN(c2ccccn2)CC1 | -5.7 | 53.0* | -5.3 | -27.2 | 12.3 | -12.6% | -8.5%
Cc1ccc(NC(=O)C2CCCN2S(=O)(=O)c2cccc3nsnc23)c(Br)c1 (stereo not drawn) | x | x | x | -5.0 | x | x | x
C[C@@H]1O[C@@H](O[C@H]2[C@H](O)[C@@H](O)[C@H](Oc3c(-c4ccc(O)c(O)c4)oc4cc(O)cc(O)c4c3=O)O[C@@H]2CO)[C@H](O)[C@H](O)[C@H]1O | -1.2 | -1.3 | -1.1 | 9.8 | -17.2 | 0.4% | 4.1%
CN(C)S(=O)(=O)c1ccc(NC(=O)CN2CCN(c3ccccn3)CC2)cc1 | 15.2 | 65.0* | u | -18.4 | 30.2* | 1.41µM* | u
CCCCN1C(=O)c2[nH]nc(-c3ccccc3O)c2C1c1ccc(OCc2ccccc2)cc1 (stereo not drawn) | x | -0.3 | x | -1.0 | x | x | x
COc1ccc(NC(=O)c2sc3nc(C)c(C(=O)Nc4ccc(C)cc4C)c(-c4ccc(C)o4)c3c2N)cc1 | x | 2.6 | x | 15.1 | x | x | x
CCc1ccccc1NC(=O)c1ccc2c(c1)nnn2C1CCCC1 | x | 0.3 | x | -11.5 | x | x | x
Oc1cc2c(cc1CN1CCN(c3ncccn3)CC1)OCO2 | u | 85.5* | 96.2* | -26.8 | 83.4* | u | 0.562µM*
O=C(Nc1ccccc1C(F)(F)F)c1cc2ccccc2o1 | -5.4 | 0.2 | -3.2 | 3.3 | 47.4* | -6.2% | -5.5%
COc1ccc([C@H]2CC(=O)C=C(c3ccccc3Oc3ccccc3)C2)cc1 | -5.2 | 0.4 | -4.9 | -11.6 | 7.2 | -13.3% | 3.5%
CC(C)(C)C1CCC(N2CCN(c3ccccc3)CC2)CC1 (stereo not drawn) | -48.1 | 73.5* | 1.6 | -35.2 | 86.2* | 5.1% | u
O=C(NCc1cccc(C(F)(F)F)c1)C1CCCN(c2ncccn2)C1 (stereo not drawn) | -7.0 | 66.5* | -3.4 | -33.1 | 3.3 | -9.0% | -5.2%
COc1ccc(OC)c(CNc2ccc([N+](=O)[O-])cc2C)c1 | -1.3 | 57.0* | -1.3 | -25.6 | 8.5 | -11.7% | 3.1%
O=C(O)CCc1ccc(-c2ccc(Cl)cc2)n1CC(=O)O | -3.5 | -0.1 | -3.3 | 8.9 | 8.6 | x | x
COc1ccc([C@H]2CC(=O)C=C(c3cc(F)ccc3F)C2)cc1OC | 6.5 | 0.4 | 2.2 | 17.1 | -8.4 | 4.8% | 20.5%
CC(S(=O)(=O)c1ccccc1)S(=O)(=O)c1ccccc1 | -6.9 | x | -7.3 | x | x | x | x
COc1ccc([N+](=O)[O-])c(OC)c1C(=O)Nc1ccc(F)cc1F | -10.4 | -0.4 | -0.3 | 0.7 | 22.4 | -6.4% | -2.0%
CCOCCCN1C(=O)c2[nH]nc(-c3ccccc3O)c2C1c1ccc(CC)cc1 (stereo not drawn) | x | 0.3 | x | 16.7 | x | x | x
O=C(Nc1ccn(CC(=O)N2CCN(c3ccccn3)CC2)c(=O)n1)OCc1ccccc1 | 2.2 | 0.1 | -2.4 | 8.0 | -2.8 | -2.5% | 0.4%
CCOC(=O)CSc1nc2cc(OC)c(OC)cc2c2nc(-c3ccccc3)nn12 | x | 0.7 | x | 0.3 | x | x | x
N#C/C(=C\Nc1ccccc1SC(F)(F)F)c1nc(-c2ccc(Cl)cc2)cs1 | -2.5 | 1.6 | 3.0 | 1.8 | 18.8 | x | x
CCN(CC)CCCn1c(=S)[nH]c2ncccc2c1=O | 8.0 | 49.8* | 3.5 | -15.7 | 47.8* | -6.0% | 5.6%
CC[n+]1c(/C=C/C=C/N(C(C)=O)c2ccccc2)sc2cc(OC)ccc21 | -30.4 | 72.6* | 12.4 | -14.4 | 14.6 | 21.1% | u
Clc1ccccc1-c1nnc(COc2ccccc2)o1 | x | -0.8 | x | -14.4 | x | x | x
CCOc1ccccc1C(=O)NCC(=O)NNC(=O)CN(C)S(=O)(=O)c1ccc(Cl)cc1 | -10.4 | x | u | x | x | u | u

Source: PubChem (National Center for Advancing Translational Sciences (NCATS))
